A short description of assay [1]: qHTS assay for small molecule agonists of the p53 signaling pathway (AID 651631; calls by dose curve; further: nearly all actives have a fitted effect of over 15% in size). The essentials: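 p53RE-bla HCT-116 cells; compounds 16 h, 37 °C; LiveBLAzer B/G FRET substrate 2 h RT; fluorescence intensity read-out, qHTS format.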
The nature of assay [2]: qHTS assay for small molecules that induce genotoxicity in human embryonic kidney cells expressing luciferase-tagged ATAD5 (AID 651632). Further: nearly all actives have a fitted effect of over 15% in size. The essentials:
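Cells were seeded at 2,000 per well, dosed with compound, and incubated 16 hr at 37C in 5% CO2. Luciferase activity was then quantified after a 30 min room-temperature incubation with Amplite.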
On the technique in general: Quantitative high-throughput screening tests each substance at several concentrations.

A short description of assay [3]: qHTS assay for small molecule agonists of the p53 signaling pathway - cell viability (AID 651633; calls by dose curve;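 further: p53RE-bla HCT reporter cells with a stable beta-lactamase p53 reporter; series mostly up to about 83 µM; nearly all actives have a fitted effect of over 30% in size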). The essentials:
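Viability counter-read: CellTiter-Glo luminescence (30 min, room temperature) in the same p53RE-bla plates. These plates had been exposed to compounds for 16 h at 37 C.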

Assay [4] in a line: qHTS assay for small molecules that induce genotoxicity in human embryonic kidney cells expressing luciferase-tagged ATAD5 - cell viability (AID 651634; calls by dose curve; further: nearly all actives have a fitted effect of over 25% in size). The essentials: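 Cells (HEK293T, luciferase-tagged ATAD5) are seeded at 2,000 per well, dosed with compound or DMSO vehicle, and incubated 15.5 hr at 37C and 5% CO2. CellTiter-Fluor is added for 30 min before fluorescence is measured.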

Assay [5] in a line: qHTS assay for small molecule disruptors of the mitochondrial membrane potential - cell viability (AID 720634; calls by dose curve;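 further: human HepG2 liver cancer cells; series mostly up to about 83 µM; nearly all actives have a fitted effect of over 20% in size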). The essentials:
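Cytotoxicity was measured by ATP quantitation in HepG2 wells that had first been treated with compound for 1 hr and stained with m-MPI dye; CellTiter-Glo incubation was 30 min at room temperature.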

Assay [6] can be described thus: qHTS assay to test for compound auto fluorescence at 590 nm (red) in HepG2 cells (AID 720674). The essentials: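 Red autofluorescence (Ex/Em 540/590 nm, Rose Bengal sodium equivalents) was measured in HepG2 cells, 2,000 per well in MEM plus 10% FBS, plated overnight at 37 C. Readings were taken 1 hr after adding 23 nL compound or DMSO, at 37 C and 5% CO2.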
Assay [7] can be described thus: qHTS assay to test for compound auto fluorescence at 535 nm (green) in HepG2 cells (AID 720675).
Assay [8] in a line: qHTS assay to test for compound auto fluorescence at 460 nm (blue) in HEK293 cells (AID 720678). Summed up: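 HEK293 cells (2,000 per well, medium with 10% dialyzed FBS) attached for 4-5 hr at 37C, then received compound and stood overnight at 37C, 5% CO2. Blue fluorescence was read at Ex/Em 405/460 nm and expressed relative to triamterene.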
Assay [9] is described as follows: qHTS assay to test for compound auto fluorescence at 590 nm (red) in HEK293 cells (AID 720679). Summed up:
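HEK293 cells (2,000/well, medium with 10% dialyzed FBS) attached for 4-5 hr at 37C, received 23 nL compound and were incubated overnight at 37C, 5% CO2. Red fluorescence was then read at 540/590nm Ex/Em, referenced to Rose Bengal sodium.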

A short description of assay [10]: qHTS assay for small molecule disruptors of the mitochondrial membrane potential (AID 720635). Further: potency means the concentration at half of the fitted maximal effect. The essentials: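 Mitochondrial membrane potential tracked with Mito-MPS dye, red aggregates (ex 540/em 590 nm) against green monomers (ex 490/em 535 nm). Compound treatment 1 hr at 37C, dye 30 min in HepG2.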

Each structure is given as a SMILES string. Unmarked numbers belong to inactive results. Inconclusive results are not listed. The source made the active and inactive calls. Unless noted, the call rests on the fitted dose curve; in most records, active means well fitted curve in the direction sought with a large enough effect in the repeat runs; inconclusive means weak or mixed curves; inactive means no such curve, though single readings can be large; an effect the other way counts as inactive or inconclusive.
On the % scale 0 is the no-effect control and ±100 the full control effect.

Consider `CN(C)CCCN(C)C`, for which the activation in assay [1] was 3.19% [at 8.3 µM]; in assay [2], -0.426% [at 8.08 µM]. Also, the activity change, negative = cytotoxicity in assay [3] is 10.5% [at 8.08 µM]; in [5], 7.6% [at 8.08 µM]. The activity, negative = cytotoxicity in [4] is 29.6% [at 8.08 µM]. In [6], the fluorescence, relative to Rose Bengal was -1.07% [at 3.72 µM]. In addition, in assay [7], the fluorescence, % of fluorescein control is -0.223% [at 3.72 µM]. Also, in assay [8], the fluorescence, % of triamterene was -0.32% [at 3.72 µM]. In assay [9], the fluorescence, % of fluorescent control is -0.954% [at 3.72 µM].

With `CCOC(=O)[C@H](CCc1ccccc1)N[C@H]1CS[C@H](c2cccs2)CN(CC(=O)O)C1=O`, the Potency result in assay [1], in [2] and in assay [10] was “inactive” in each case. For the same molecule, the result in [3], in assay [4], in [5], in [6], in [7] and in assay [9] was inactive.

As for `O=C1c2ccccc2C(=O)N1CO`, the Potency entry in assay [1] and in [2] was “inactive” throughout. The call in assay [3], in [4], in [5], in assay [6], in assay [7] and in assay [8] was inactive. In [9], the molecule was called inactive.

Consider `O=C[C@@H](O)[C@H](O)[C@H](O)CO`, for which the Potency result in assay [1] and in assay [2] was “inactive” in each case. In addition, the molecule was classed as inactive in assay [3], in assay [4], in [5], in assay [6], in assay [7] and in assay [8]. For the same molecule, the molecule was classed as inactive in [9].

Take `C=C(C)C(=O)OCCCC`: the Potency entry in assay [1] and in assay [2] was “inactive” in each case. Moreover, the outcome in [3], in assay [4], in assay [5], in [6], in assay [7] and in assay [8] was inactive. Also, the molecule was classed as inactive in assay [9].

As to `Clc1cc(Cl)c(Cl)c(Cl)c1Cl`, the Potency result in [1] and in assay [2] was “inactive” in each case. The result in [3], in assay [4], in assay [5], in assay [6], in assay [7] and in assay [8] was inactive. In addition, the molecule was called inactive in assay [9].

`O=S(=O)(O)c1ccc(Cl)cc1`: the Potency entry in assay [1] and in assay [2] was “inactive” in each case. Besides, the result in [3], in [4], in assay [5], in assay [6], in assay [7] and in [8] was inactive. Also, the call in [9] was inactive.

Turning to `O=S(=O)(O)CC(O)CCl` (stereo not given), the Potency entry in assay [1] and in assay [2] was “inactive” each time. In addition, the call in assay [3], in assay [4], in assay [5], in assay [6], in [7] and in assay [8] was inactive. The molecule was classed as inactive in assay [9].

Turning to `COC(C)(C)CC(C)=O`, the Potency entry in assay [1] and in assay [2] was “inactive” each time. Moreover, the outcome in assay [3], in [4], in [5], in [6], in [7] and in assay [8] was inactive. Moreover, the molecule was classed as inactive in assay [9].

On to `CCO/C=C1\N=C(c2ccccc2)OC1=O`, for which the Potency entry in assay [1], in [2] and in assay [10] was “inactive” throughout. The molecule was called inactive in assay [3], in assay [4], in assay [5], in [6], in assay [7] and in [9].

`CC(O)C(CO)C(C)O` (stereo not given): the Potency entry in assay [1], in assay [2] and in assay [10] was “inactive” throughout. Besides, the result in assay [3], in assay [4], in assay [5], in assay [6], in assay [7] and in [9] was inactive.

As to `O=C(O)Cc1ccccc1Oc1ccc(Cl)cc1Cl`, the Potency entry in assay [1], in assay [2] and in assay [10] was “inactive” in each case. Moreover, the outcome in assay [3], in assay [4], in assay [5], in [6], in assay [7] and in assay [8] was inactive. In addition, the molecule was classed as inactive in assay [9].

In the case of `CSC(=O)c1cccc2nnsc12`, the Potency result in [1], in [2] and in assay [10] was “inactive” throughout. Moreover, the molecule was classed as inactive in [3], in assay [4], in [5], in assay [6], in [7] and in assay [8]. The molecule was called inactive in assay [9].

On to `CC12CCCC=C1C(=O)OC2=O` (stereo not given), for which the Potency entry in assay [1] and in assay [2] was “inactive” in each case. Also, the molecule was classed as inactive in assay [3], in [4], in [5], in [6], in assay [7] and in [8]. For the same molecule, the molecule was classed as inactive in assay [9].

Consider `Cc1ccc2cccnc2c1`, for which the Potency result in assay [1] and in assay [2] was “inactive” throughout. Also, the outcome in [3], in assay [4], in assay [5], in assay [6], in [7] and in [8] was inactive. Besides, the molecule was called inactive in assay [9].

Regarding `COc1cc(C(=O)NC2CCCNC2)cc(OC)c1OC` (stereo not given), the Potency entry in assay [1], in assay [2] and in [10] was “inactive” in each case. For the same molecule, the outcome in assay [3], in [4], in assay [5], in assay [6], in [7] and in [8] was inactive. Besides, in assay [9], the molecule was classed as inactive.

For the molecule `Cc1cc(C)c(N)c(Cl)c1`, the Potency entry in assay [1] and in [2] was “inactive” throughout. Moreover, the result in assay [3], in assay [4], in assay [5], in assay [6], in [7] and in [8] was inactive. In addition, the call in assay [9] was inactive.

`CC1(C)C(=O)C(C)(C)C1=O`: the Potency entry in assay [1], in assay [2] and in assay [10] was “inactive” throughout. In addition, the call in [3], in [4], in assay [5], in assay [6], in [7] and in assay [8] was inactive. In addition, in assay [9], the molecule was classed as inactive.

With `CCOC(=O)COc1ccc2c(C)c(CCN(CC)CC)c(=O)oc2c1Cl`, the Potency result in assay [1] and in assay [2] was “inactive” throughout. Moreover, the outcome in [3], in [4], in assay [5], in [6], in assay [7] and in [8] was inactive. In [9], the molecule was classed as inactive.

With `CCO[Si](CC(C)C)(OCC)OCC`, the Potency result in [1] and in assay [2] was “inactive” each time. For the same molecule, the molecule was classed as inactive in [3], in assay [4], in [5], in assay [6], in assay [7] and in assay [9]. Moreover, the Potency in assay [10] is 27.3 µM (active).

As to `O=C(c1ccccc1)c1cccc(O)c1`, the Potency entry in [1] and in assay [2] was “inactive” throughout. Also, the call in [3], in [4], in assay [5], in assay [6], in assay [7] and in [8] was inactive. Moreover, the outcome in [9] was inactive. Moreover, the Potency in assay [10] was 27.7 µM (active).

`O=c1[nH]c(=O)c2cn[nH]c2[nH]1`: the Potency entry in assay [1] and in [2] was “inactive” in each case. In addition, the molecule was classed as inactive in assay [3], in [4], in assay [5], in assay [6], in assay [7] and in assay [8]. Besides, the molecule was called inactive in [9].

Regarding `CCCCC(CC)CCC(CC(C)C)OS(=O)(=O)O` (stereo not given), the Potency entry in [1] and in [2] was “inactive” in each case. Besides, the outcome in [3], in assay [4], in [6], in assay [7] and in assay [9] was inactive.

In the case of `CCCCCCCCCCCCCCCC(=O)OC`, the Potency entry in assay [1] and in [2] was “inactive” throughout. Also, the result in [3] and in [4] was inactive. Further, the fluorescence, relative to Rose Bengal in assay [6] was 0.0004% [at 18.6 µM]. For the same molecule, in assay [7], the fluorescence, % of fluorescein control is -0.0233% [at 18.6 µM]. Moreover, the fluorescence, % of fluorescent control in [9] was -0.225% [at 18.6 µM].

`COc1cc(OC)cc(OC)c1`: the Potency entry in [1], in assay [2] and in assay [10] was “inactive” in each case. In addition, the result in assay [3], in [4], in [6], in assay [7] and in [9] was inactive.

For the origin of these results see PubChem BioAssay (Tox21).
